A short description of experiment [1]: antimalarial activity against Dd2 strain (AID 2302;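 active = growth inhibition above 50% at the single 2 µM test dose, taken to imply half-maximal potency below 2 µM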;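 also: 0% = DMSO untreated growth and 100% = chloroquine plus artemisinin killed control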). Particulars: P. falciparum Dd2 in RBCs, LDH growth readout, 72 h; at 2 µM; hits give high values.
Experiment [2] in a line: human hepatoma cell viability loss – ATP luminescence, cytotoxicity control for P. falciparum antimalarial project, primary screen (AID 2303;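 active = inhibition above 50%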;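 also: 0% = DMSO wells and 100% = digitonin-killed cells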). The following applies: HepG2 viability, 24-48 h, at 10 µM, hits give high values.
Experiment [3] addresses L-lactate dehydrogenase (Plasmodium falciparum (isolate CDC / Honduras)) (UniProt Q27743). Nature of the experiment: PfLDH activity inhibition – cell lysate, 3D7 strain, counter-screen for P. falciparum growth inhibition project (AID 2304).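 Also: 0% = vehicle and 100% = reference inhibitor.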 Particulars: P. falciparum 3D7 crude extract, LDH APAD/NBT absorbance; at 2 µM; hits give high values. Background: Counterscreens check selectivity or assay interference.

Experiment [4] is described as follows: inhibition of 3D7 malaria parasite growth – strain 3D7 (AID 2306).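 Also: 0% = DMSO wells and 100% = chloroquine plus artemisinin control wells.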 The following applies: P. falciparum 3D7 erythrocytic growth, LDH absorbance, 72 h; at 2 µM; hits give high values.
The target of experiment [5] is Calcium-dependent protein kinase 1 (Plasmodium falciparum (isolate 3D7)) (UniProt P62344). Nature of the experiment: PfCDPK1 kinase inhibitors, biochemical, TCAMS library (AID 1159585; cut-off not given, nearly all actives have IC50 up to about 0.98 µM;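 also: inhibitors leave more ATP so luminescence rises with inhibition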). The following applies: recombinant PfCDPK1, Kinase-Glo ATP depletion luminescence.
Experiment [6] addresses Plasmodium falciparum protein kinase 6 (PK6, PF3D7_1337100) (UniProt Q8IDW1). Nature of the experiment: PfPK6 kinase inhibitors, biochemical, TCAMS library (AID 1159586). The following applies: recombinant PfPK6, Kinase-Glo ATP depletion luminescence. A general note: Kinase-Glo measures the ATP left after a reaction by luminescence.
The target in experiment [7] is Protein kinase 7 (PK7), Plasmodium falciparum 3D7 (PF3D7_0213400) (UniProt Q7YTF7). Nature of the experiment: inhibition of Plasmodium PK7 catalytic activity – biochemical, TCAMS antimalarial set, Kinase-Glo luminescence (AID 1159587). Particulars: recombinant PfPK7, Kinase-Glo ATP depletion luminescence.
The target in experiment [8] is Calcium-dependent protein kinase 4 (Plasmodium falciparum (isolate 3D7)) (UniProt Q8IBS5). Nature of the experiment: PfCDPK4 kinase inhibitors, biochemical, TCAMS library (AID 1159588; cut-off not given, nearly all actives have IC50 up to about 0.91 µM). The following applies: recombinant PfCDPK4, Kinase-Glo ATP depletion luminescence.

A number with no mark means an inactive call. For some of these results: Entries with a potency or affinity are not part of this list. Activity calls are given as the source filed them. Unless noted, no rule for the calls is given here.

Broadly, the inhibition is the change of the read-out against control, counted positive when it falls.

L-lactate dehydrogenase (Plasmodium falciparum (isolate CDC / Honduras)), sequence (Q27743 whole entry, looked up): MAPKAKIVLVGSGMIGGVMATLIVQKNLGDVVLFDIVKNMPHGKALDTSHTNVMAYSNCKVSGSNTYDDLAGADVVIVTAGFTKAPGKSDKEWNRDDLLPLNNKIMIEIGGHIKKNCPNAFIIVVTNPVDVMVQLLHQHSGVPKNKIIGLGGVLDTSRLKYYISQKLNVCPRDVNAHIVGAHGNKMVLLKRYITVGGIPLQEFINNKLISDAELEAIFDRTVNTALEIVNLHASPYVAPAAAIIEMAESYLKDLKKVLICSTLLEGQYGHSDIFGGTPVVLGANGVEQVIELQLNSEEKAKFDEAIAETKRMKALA
Calcium-dependent protein kinase 4 (Plasmodium falciparum (isolate 3D7)), sequence (Q8IBS5 whole entry, looked up): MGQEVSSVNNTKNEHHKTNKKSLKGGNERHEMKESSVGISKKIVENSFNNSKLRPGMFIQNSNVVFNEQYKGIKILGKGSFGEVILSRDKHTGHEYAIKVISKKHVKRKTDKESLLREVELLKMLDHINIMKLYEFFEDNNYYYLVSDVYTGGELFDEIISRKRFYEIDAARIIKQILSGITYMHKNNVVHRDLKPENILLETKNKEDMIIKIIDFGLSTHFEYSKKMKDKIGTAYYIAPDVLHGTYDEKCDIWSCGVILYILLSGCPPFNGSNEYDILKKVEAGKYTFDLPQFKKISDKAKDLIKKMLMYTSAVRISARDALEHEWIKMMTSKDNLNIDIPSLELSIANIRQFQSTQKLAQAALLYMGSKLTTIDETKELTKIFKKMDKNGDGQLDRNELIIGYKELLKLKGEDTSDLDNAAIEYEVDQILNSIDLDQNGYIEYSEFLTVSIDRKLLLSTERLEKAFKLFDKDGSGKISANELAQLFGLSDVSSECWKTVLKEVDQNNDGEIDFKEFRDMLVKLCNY
Protein kinase 7 (PK7), Plasmodium falciparum 3D7 (PF3D7_0213400), sequence (Q7YTF7 1-343): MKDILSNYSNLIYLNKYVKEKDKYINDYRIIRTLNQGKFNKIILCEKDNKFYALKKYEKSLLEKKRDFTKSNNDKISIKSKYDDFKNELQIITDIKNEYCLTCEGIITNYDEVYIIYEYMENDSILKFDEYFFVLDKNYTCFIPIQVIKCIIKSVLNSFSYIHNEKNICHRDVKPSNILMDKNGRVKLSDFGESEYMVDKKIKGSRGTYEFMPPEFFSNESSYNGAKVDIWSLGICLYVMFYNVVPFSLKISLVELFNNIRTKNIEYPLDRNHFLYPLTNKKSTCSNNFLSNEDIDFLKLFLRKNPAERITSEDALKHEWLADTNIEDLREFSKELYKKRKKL
Calcium-dependent protein kinase 1 (Plasmodium falciparum (isolate 3D7)), sequence (P62344 whole entry, looked up): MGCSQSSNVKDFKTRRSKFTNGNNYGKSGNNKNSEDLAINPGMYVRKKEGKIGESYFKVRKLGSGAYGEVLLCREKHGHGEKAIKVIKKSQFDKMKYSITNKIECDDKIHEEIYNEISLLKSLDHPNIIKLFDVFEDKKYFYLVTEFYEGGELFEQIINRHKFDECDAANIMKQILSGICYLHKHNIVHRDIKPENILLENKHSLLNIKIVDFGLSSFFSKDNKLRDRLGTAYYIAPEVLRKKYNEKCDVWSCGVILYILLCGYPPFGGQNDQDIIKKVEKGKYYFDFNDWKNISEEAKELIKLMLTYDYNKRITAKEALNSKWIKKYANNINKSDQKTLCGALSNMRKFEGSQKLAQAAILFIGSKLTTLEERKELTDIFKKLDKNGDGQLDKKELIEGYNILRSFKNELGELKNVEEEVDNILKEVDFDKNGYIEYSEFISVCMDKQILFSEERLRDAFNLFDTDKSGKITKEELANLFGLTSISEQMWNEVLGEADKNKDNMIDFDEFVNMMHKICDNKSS
Plasmodium falciparum protein kinase 6 (PK6, PF3D7_1337100), sequence (Q8IDW1 1-305): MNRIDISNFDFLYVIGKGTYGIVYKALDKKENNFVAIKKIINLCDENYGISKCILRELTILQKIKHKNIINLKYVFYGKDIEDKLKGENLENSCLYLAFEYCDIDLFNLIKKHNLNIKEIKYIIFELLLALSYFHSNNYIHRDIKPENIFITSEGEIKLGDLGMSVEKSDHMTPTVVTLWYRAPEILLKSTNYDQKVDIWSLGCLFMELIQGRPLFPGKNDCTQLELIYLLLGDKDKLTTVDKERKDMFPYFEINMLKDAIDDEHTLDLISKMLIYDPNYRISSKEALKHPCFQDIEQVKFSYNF

For the compound `O=C(Cc1n[nH]c(=O)c2ccccc12)Nc1cccc(C(=O)Nc2cccc(C(F)(F)F)c2)c1`, the growth inhibition in experiment [1] was 90% (active); in experiment [4], 97% (active). Besides, the values for the inhibition in experiment [2] and in experiment [3] were 0% and -6%, respectively. Further, the result in experiment [5], in experiment [6], in experiment [7] and in experiment [8] was inactive.

Take `O=S1C(Cl)=C(c2ccc(Cl)cc2)c2ccc(Cl)cc21` (stereo not given): the growth inhibition is 99% (active) in experiment [1] and 91% (active) in experiment [4]. The inhibition was 33% in experiment [2] and 1% in experiment [3]. Further, the outcome in experiment [5], in experiment [6], in experiment [7] and in experiment [8] was inactive.

In the case of `CCCCn1c(Sc2ccc(C#N)c([N+](=O)[O-])c2)nnc1-c1cccc(Cl)c1`, the figures for the growth inhibition in experiment [1] and in experiment [4] were 87% (active) and 96% (active), respectively. Besides, the inhibition in experiment [2] is 30%; in experiment [3], 2%. Besides, the outcome in experiment [5], in experiment [6], in experiment [7] and in experiment [8] was inactive.

For the compound `COc1ccc(-c2nonc2NC(=O)c2cccc(C)c2)cc1OC`, the growth inhibition is 8% in experiment [1] and 97% (active) in experiment [4]. Also, the inhibition is 24% in experiment [2] and -1% in experiment [3]. Besides, the outcome in experiment [5], in experiment [6], in experiment [7] and in experiment [8] was inactive.

In the case of `COc1cc(NC(=O)N2CCc3ccc(OCCN(C(C)C)C(C)C)cc32)cc(C(F)(F)F)c1`, the results for the growth inhibition in experiment [1] and in experiment [4] were 97% (active) and 102% (active), respectively. The inhibition was 6% in experiment [2] and 3% in experiment [3]. For the same compound, the result in experiment [5], in experiment [6], in experiment [7] and in experiment [8] was inactive.

For the compound `O=S(=O)(NC1CCN(c2ccnc3cc(Cl)ccc23)C1)c1ccc(F)cc1` (stereo not given), the growth inhibition was 88% (active) in experiment [1] and 98% (active) in experiment [4]. The inhibition in experiment [2] and in experiment [3] was 3% throughout. The result in experiment [5], in experiment [6], in experiment [7] and in experiment [8] was inactive.

As to `O=C(Cc1ccc(NC(=O)c2ccc(O)c(-c3ccc(Cl)c(Cl)c3)c2)cc1)NCc1cccc(C(F)(F)F)c1`, the growth inhibition was 28% in experiment [1] and 95% (active) in experiment [4]. Moreover, the inhibition in experiment [2] is -7%; in experiment [3] it was 0%. The result in experiment [5], in experiment [6], in experiment [7] and in experiment [8] was inactive.

On to `Cc1ccc(-c2ccc3c(c2)C=C(C(=O)NCC2CCN(CC4CCN(C(=O)/C=C/c5ccc(Cl)c(Cl)c5)CC4)CC2)CCC3)cc1`, for which the values for the growth inhibition in experiment [1] and in experiment [4] were 70% (active) and 99% (active), respectively. For the same compound, the inhibition in experiment [2] is 96% (active); in experiment [3], -7%. The result in experiment [5], in experiment [6], in experiment [7] and in experiment [8] was inactive.

For `COc1cc2nc(C)nc(Nc3ccc(Cc4ccccc4)cc3)c2cc1OC`, the results for the growth inhibition in experiment [1] and in experiment [4] were 99% (active) and 101% (active), respectively. Also, the inhibition in experiment [2] is 16%; in experiment [3] it was -1%. The result in experiment [5], in experiment [6], in experiment [7] and in experiment [8] was inactive.

As for `COc1cc(NCC2(CNCc3cn(Cc4ccccc4)c4ccccc34)CCCCC2)nc2ccccc12`, the figures for the growth inhibition in experiment [1] and in experiment [4] were 12% and 95% (active), respectively. Also, the results for the inhibition in experiment [2] and in experiment [3] were 65% (active) and 5%, respectively. Further, the outcome in experiment [5], in experiment [6], in experiment [7] and in experiment [8] was inactive.

`O=C(Nc1ccc(Cl)cc1)c1cccc(S(=O)(=O)NC2CCN(CC3CCCCC3)CC2)c1`: the growth inhibition is 11% in experiment [1] and 92% (active) in experiment [4]. Moreover, the inhibition was 67% (active) in experiment [2] and 0% in experiment [3]. Further, the result in experiment [5], in experiment [6], in experiment [7] and in experiment [8] was inactive.

Take `NC(N)=Nc1nc(-c2cccc(NCCCCCCCCON3C(N)=NC(N)=NC34CCCCC4)c2)cs1`: the results for the growth inhibition in experiment [1] and in experiment [4] were 42% and 97% (active), respectively. In addition, the results for the inhibition in experiment [2] and in experiment [3] were 3% and -2%, respectively. Also, the result in experiment [5], in experiment [6], in experiment [7] and in experiment [8] was inactive.

`COc1ccc2nccc([C@@H](O)CN3CCC(NCCOc4ccccc4C(F)(F)F)CC3)c2c1`: the growth inhibition in experiment [1] is 95% (active); in experiment [4] it was 98% (active). The inhibition is 2% in experiment [2] and -5% in experiment [3]. The outcome in experiment [5], in experiment [6], in experiment [7] and in experiment [8] was inactive.

For the compound `CC[C@H](C)CNC(=O)c1cncc(-c2cccc(CN3CCC(N4CCCC4)CC3)c2)c1`, the results for the growth inhibition in experiment [1] and in experiment [4] were 5% and 97% (active), respectively. The figures for the inhibition in experiment [2] and in experiment [3] were -1% and 6%, respectively. Also, the result in experiment [5], in experiment [6], in experiment [7] and in experiment [8] was inactive.

On to `CCc1cn2c3c(cc(C(=O)N[C@@H](Cc4cccc(F)c4)[C@H](O)CNC4CCCCC4)cc13)N(C)S(=O)(=O)CC2`, for which the growth inhibition in experiment [1] and in experiment [4] was 99% (active) throughout. Also, the inhibition in experiment [2] was 5%; in experiment [3], 0%. Moreover, the outcome in experiment [5], in experiment [6], in experiment [7] and in experiment [8] was inactive.

Consider `CC(C)c1ccc(-c2nc3ncc(Cl)cc3[nH]2)cc1`, for which the growth inhibition in experiment [1] was 77% (active); in experiment [4] it was 87% (active). In addition, the inhibition in experiment [2] was 3%; in experiment [3], -2%. For the same compound, the outcome in experiment [5], in experiment [6], in experiment [7] and in experiment [8] was inactive.

For `CN(C)CCCOc1cccc(NC(=O)Nc2ccc(-c3ccccc3)cc2)c1`, the results for the growth inhibition in experiment [1] and in experiment [4] were 14% and 91% (active), respectively. Also, the inhibition in experiment [2] is 9%; in experiment [3], -8%. Further, the result in experiment [5], in experiment [6], in experiment [7] and in experiment [8] was inactive.

For `CCc1cc(Cc2cnc(N)nc2N)cc(CC)c1OC`, the growth inhibition is 12% in experiment [1] and 90% (active) in experiment [4]. Also, the inhibition in experiment [2] is 3%; in experiment [3], 8%. Further, the result in experiment [5], in experiment [6], in experiment [7] and in experiment [8] was inactive.

Regarding `COc1ccc(OC)c(-c2ccc(=O)n(CC(=O)Nc3cccc4ccccc34)n2)c1`, the growth inhibition was 95% (active) in experiment [1] and 101% (active) in experiment [4]. The inhibition in experiment [2] is -9%; in experiment [3] it was 3%. The outcome in experiment [5], in experiment [6], in experiment [7] and in experiment [8] was inactive.

As to `CCOc1ccc2nc(N(CCCn3ccnc3)C(=O)C=Cc3cccs3)sc2c1`, the growth inhibition in experiment [1] and in experiment [4] was 97% (active) each time. Moreover, the inhibition in experiment [2] and in experiment [3] was -1% each time. The outcome in experiment [5], in experiment [6], in experiment [7] and in experiment [8] was inactive.

These data come from PubChem BioAssay.
